This note sets out measurements from PubChem BioAssay (NCI).

Structures are written as SMILES. Several values for one entry are separate records, joined by “and”; a condition that tells them apart may be missing. Identical values can stand only once. Compounds without any hit were thinned out: in the full panel of roughly 83,000, 20% have a hit.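 How to read the values: 0–100, growth inhibition (40 = 60% inhibited); 0, no net growth; -100 to 0, cell death (-40 = 40% of starting cells died; -100 = all dead).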 Values without a mark were called inactive. Activity calls are given as the source filed them. Rule for the calls: active = growth percent below 10; inactive = the rest.

What all share (test): NCI-60 one-dose screen, 48 h (100 = growth as untreated, 0 = no growth, -100 = all killed)
What all share (settings): 10 µM unless noted

For experiment [1], the system named is SK-MEL-2 melanoma.
Experiment [2] deals with EKVX NSCLC.
The subject of experiment [3] is SN12C renal.
Experiment [4] deals with TK-10 renal.
Experiment [5] concerns ACHN renal.
Experiment [6] relates to CAKI-1 renal.
Experiment [7] concerns A498 renal.
For experiment [8], the system named is HL-60(TB) leukemia.
In experiment [9] the test system is CCRF-CEM leukemia.
Experiment [10] has as its system UO-31 renal.

With `O=S(=O)(c1ccc(O)cc1)c1ccccc1O`, the growth was 104% in experiment [1]; 107% in experiment [2]; 101% in [3]; 107% in [4]; 98.7% in [5]; 96.2% in [6]. Further, the values for the growth in experiment [7], in experiment [8] and in experiment [9] were 97%, 106% and 88.6%, respectively.
Take `C[C@]12C[C@H](c3ccoc3)OC(=O)[C@H]1CC[C@@]1(C)[C@@H]2[C@H]2C=C[C@]1(O)C(=O)O2`: the growth in experiment [1] is 94.9%; in experiment [2] it was 95.4%; in experiment [3], 97.6%; in experiment [10], 88%; in experiment [5] it was 108%; in experiment [6], 81.9%. Moreover, the growth in experiment [7] is 105%; in [8], 73.5%; in experiment [9], 96%.
Turning to `CC(C)c1cccc(C(C)C)c1O`, the growth in experiment [1] was 113%; in [2] it was 101% and 94.5%; in experiment [3] it was 108% and 104%; in experiment [10], 88%; in experiment [5] it was 104% and 105%; in experiment [6] it was 95.1% and 88.4%. Also, the growth in experiment [7] was 112% and 113%; in [8] it was 97.9% and 85.9%; in [9], 107% and 90.6%.
As for `COC(=O)C1=CO[C@@H](C)[C@@H]2CN3CCc4c([nH]c5cc(OC)ccc45)[C@@H]3C[C@H]12`, the growth is 100% in experiment [1]; 97.5% in experiment [2]; 87.8% in [3]; 101% in [4]; 94.8% in experiment [5]; 89.8% in experiment [6]. Further, the growth in experiment [7] is 68.6%; in experiment [8] it was 87.1%; in experiment [9] it was 106%.
Turning to `COC(=O)[C@@H](C)C[C@H](Cc1ccccc1)NC(=O)c1cccc([C@@H](C[C@H](C(C)C)N(C)C(=O)[C@@H](NC(=O)[C@H]2CCCCN2C)C2CC2)OC(C)=O)n1`, the growth is 44.2% in experiment [1]; 54.6% in [2]; 28.7% in experiment [3]; 40.6% in experiment [10]; 24.7% in experiment [5]; 25.7% in [6]. Moreover, the growth was -4.08% (active) in [7], -38.2% (active) in experiment [8] and 16% in experiment [9].
Consider `O=S1(=O)OCCO1`, for which the growth is 113% in [1]; 100% in experiment [2]; 93.3% in experiment [3]; 98.5% in [4]; 89.5% in experiment [6]; 99% in experiment [7]. Also, the growth was 98.6% in [8] and 94.6% in [9].
As to `S=P(SP(=S)(c1ccccc1)c1ccccc1)(c1ccccc1)c1ccccc1`, the growth in [1] was 96.6%; in experiment [2] it was 97.6%; in experiment [3], 97.5%; in experiment [10], 95.2%; in experiment [5] it was 99.4%; in [6], 97.9%. For the same molecule, the growth in [7] is 98.3%; in experiment [8], 48.5%; in experiment [9], -61.3% (active).
For `O=[N+]([O-])c1ccc2scc3c4ccccc4nc-3c2c1`, the growth in experiment [1] is -63.2% (active); in experiment [2], 37.1%; in experiment [10], -85.4% (active); in [4], -53.7% (active); in experiment [5] it was -97.5% (active); in experiment [6], -40.6% (active). Also, the growth was 44.9% in experiment [7], 1.24% (active) in experiment [8] and -12.3% (active) in [9].
For `CN1[C@@H](CC(=O)c2ccccc2)CCC[C@H]1CC(=O)c1ccccc1`, the growth in [1] was 42.8%; in [2] it was 96.7%; in [3], 96.6%; in [10], 83.7%; in experiment [5], 97.3%; in [6] it was 101%. The figures for the growth in experiment [7], in [8] and in experiment [9] were 115%, 116% and 111%, respectively.
In the case of `CC(=O)C(N)Cc1ccccc1` (stereo not drawn), the growth in [1] was 107%; in experiment [2] it was 100%; in experiment [3], 95.7%; in experiment [10], 96.3%; in experiment [5] it was 99.7%; in experiment [6], 96.2%. In addition, the growth in [9] is 84.4%.
Turning to `CN(C)[C@@H]1C(=O)C(C(N)=O)=C(O)[C@@]2(O)C(=O)C3=C(O)c4c(O)ccc(Cl)c4[C@@](C)(O)[C@H]3C[C@@H]12`, the growth was 81.6% and 24.7% in [1]; 111% and 98.3% in [2]; 93.7% and 103% in experiment [3]; 55.1% and 82.1% in experiment [10]; 70.9% and 94.4% in experiment [5]; 73.1% and 99.6% in experiment [6]. In addition, the growth is 92.2% and 110% in experiment [7]; 100% in experiment [8]; 94.1% and 101% in experiment [9].
For `CC1=CC(=O)CCC12CCOC2=O` (stereo not drawn), the growth is 125% in [1]; 91.4% in [2]; 95.2% in experiment [3]; 92% in experiment [4]; 91.3% in [6]; 91.7% in experiment [7]. For the same molecule, the growth is 86.5% in experiment [8] and 82.4% in experiment [9].
Turning to `COc1ccc2c(c1)c(-c1nc(-c3c[nH]c4ncccc34)cs1)cn2CCCCN1CCOCC1`, the growth is 69% in experiment [1]; 68.4% in experiment [2]; 61.9% in [3]; 22.8% in experiment [10]; 17.1% in experiment [5]; 37.5% in experiment [6]. In addition, the growth was 92.3% in experiment [7], 7.66% (active) in experiment [8] and -8.39% (active) in experiment [9].
